Among the data in PubChem BioAssay (NCI) are growth values, retold here.

Structures are written as SMILES. “And” between values parts separate entries of the source, which are not always exact repeats. Equal entries are not always repeated. The panel holds about 83,000 compounds, 20% with a hit somewhere; the sample as a whole holds those more often.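 Activity criterion: percent growth below 10, measured after cells in 96-well plates were exposed to a single compound concentration for 48 hours.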 The source made the active and inactive calls.

The test system of one experiment is HS 578T breast. In words: NCI-60 one-dose screen, 48 h (100 = growth as untreated, 0 = no growth, -100 = all killed). The note with it: 10 µM. Here is the method: Growth inhibition of the HS 578T human tumor cell line is measured as a screen for anti-cancer activity. Cells are grown in 96 well plates and exposed to the test compound for 48 hours. Compounds are tested at a single concentration, which is 10^-5 M for most compounds. The reported endpoint is percent growth (GI% or GIPRCNT), where numbers from 0 - 100% represent growth inhibition, and numbers from -100% - 0 represent cell death. For example, a value of 40 represents 60% growth inhibition. A value of 0 means no net growth occurred over the course of the experiment. A value of -40 indicates 40% of cells at the beginning of the experiment died by the end of the experiment. A value of -100 means all cells are dead at the end of the experiment.
NCI-60 Human Tumor Cell Lines Screen was performed using the standard one-dose NCI protocol, which is described in more detail at https://dtp.cancer.gov/discovery_development/nci-60/default.htm.
Compounds with GIPRCNT values below 10 were considered active. Activity score was based on GIPRCNT using the following formula: […]
Score is 0 for GIPRCNT values of 100 or above, 50 for GIPRCNT values of 0, and 100 for GIPRCNT values of -100.
With `CCc1ccccc1-n1c(N)c(C#N)c(-c2ccc(OC)c(OC)c2)c(C#N)c1=O`, the growth was 116% (inactive).

The experiment is the same for the next values; noted with them: 10 µM unless noted.
In the case of `Nc1ccc(N=Nc2ccc(S(=O)(=O)O)cc2)cc1S(=O)(=O)O`, the growth is 83.7% (inactive) and 88.9% (inactive). `CN(C)c1ccc2nc3ccc(=[N+](C)C)cc-3sc2c1`: the growth was 49.8% (inactive) and 111% (inactive). With `CCc1c(CC(=O)O)c2cc(C)ccc2n1Cc1ccc(Cl)cc1`, the growth was 87.2% (inactive) and 113% (inactive). On the same count and under the same terms, under `COc1cc(Nc2nc3ccccc3nc2NS(=O)(=O)c2ccc(NC(=O)c3ccc(C)c(OC)c3)cc2)cc(OC)c1` stands 3.34% (active); under `C/C(=N\NC(=O)c1ccncc1)c1ccccc1O`, 76.1% (inactive). On the same count and under the same terms, for `S=C1SCN(Cc2ccccc2)CN1Cc1ccccc1` the value was 90.4% (inactive); for `CC(=O)NC(Cc1ccccc1)C(=O)Oc1ccc2ccccc2c1` (stereo not given), 98.8% (inactive) and 107% (inactive).

In the case of `O=C(CCl)c1ccc2c(c1)Nc1ccccc1S2`, the growth is 93% (inactive) and 106% (inactive). Same read-out and setting: for `COc1ccc(/C(C#N)=C/c2ccccn2)cc1` the value was 104% (inactive) and 309% (inactive); for `CCN(CC)CCOc1ccc2c(c1)C(=O)c1cc(OCCN(CC)CC)ccc1-2`, 97.8% (inactive) and 91.7% (inactive); for `S=C(S)N1CCCC1`, 106% (inactive).

On to `CCCCCCCCCCCCCCCCOc1ccc(C)cc1`, for which the growth was 110% (inactive). On to `Oc1ccccc1/C=N\NC(=S)N/N=C/c1ccccc1O`, for which the growth is 98.4% (inactive) and 73.4% (inactive). Same read-out and setting: for `CCOc1ccc2cc(-c3nn(CC4CCNCC4)c4ncnc(N)c34)ccc2c1` the value was 83.8% (inactive) and 22.1% (inactive). Still for that read-out and setting: for `CC1(C)[C@@H](OC(=O)CCC(=O)O)CC[C@]2(C)[C@H]3C(=O)C=C4[C@@H]5C[C@@](C)(C(=O)O)CC[C@]5(C)CC[C@@]4(C)[C@]3(C)CC[C@@H]12` the value was 112% (inactive) and -12.9% (active); for `COc1ccc(Cn2c(NCCN=C(N)N)nc(=O)n(Cc3ccc(F)cc3)c2=O)cc1`, 87.5% (inactive) and 66.2% (inactive); for `O=C1c2ccccc2C(=O)c2c(NCCNCCO)ccc(NCCNCCO)c21`, -20.7% (active) and -14.7% (active) and 30.7% (inactive). Still for that read-out and setting: under `COc1cc2nc(N3CCN(C(=O)C4COc5ccccc5O4)CC3)nc(N)c2cc1OC` (stereo not given) stands 93.7% (inactive) and 118% (inactive).

Take `Nc1ccc2ccc(N)cc2c1`: the growth was 104% (inactive).

On to `O[C@H](c1cc(C(F)(F)F)nc2c(C(F)(F)F)cccc12)[C@@H]1CCCCN1`, for which the growth is 66.3% (inactive) and 63% (inactive).

`CCOc1ccc2nc3cc(N)ccc3c(N)c2c1`: the growth was 28.8% (inactive). For `COc1ccccc1NC(=O)OCC#CCOC(=O)Nc1ccccc1OC`, the growth is 99.7% (inactive) and 76.3% (inactive). On the same count and under the same terms, under `CCN(CC)CCCC(C)N(Cc1ccccc1)CC(O)c1ccc(Cl)cc1` (stereo not given) stands 93.8% (inactive) and 111% (inactive); under `O=C(/C=C/c1ccccn1)c1ccccc1O`, 87.2% (inactive); under `CCCCCN(CCCCC)CC(O)c1cc2c(c3ccccc13)CCCC2` (stereo not given), 85.6% (inactive) and 2.9% (active).

As for `CC[N+](CC)(CC(=O)Nc1c(C)cccc1C)Cc1ccccc1`, the growth was 109% (inactive). For the molecule `Cc1cc(O)c(C(C)C)cc1S(=O)(=O)O` (tested in a mixture with another compound), the growth was 95.3% (inactive) and -15.9% (active) and 103% (inactive). Still for that read-out and setting: for `CCC(=O)C(CC)c1cccc(OC)c1` (stereo not given) the value was 106% (inactive); for `c1ccc2cc(C[n+]3ccn(Cc4ccc5ccccc5n4)c3)ccc2c1`, 27.8% (inactive) and 33% (inactive); for `COc1cc(/C=N/Nc2nc3c([nH]2)c(=O)n(C)c(=O)n3C)ccc1O`, 118% (inactive) and 103% (inactive). As for `O=C(c1ccc(Cl)cc1)C(NCCO)c1ccc(Cl)cc1` (stereo not given), the growth was 101% (inactive) and 117% (inactive).

With `Fc1ccccc1Nc1n[nH]c(=S)s1`, the growth was 107% (inactive). As to `O=C(Oc1cccc(OC(=O)c2ccccc2)c1)c1ccccc1`, the growth was 78.4% (inactive) and 102% (inactive).

In the case of `CCCCOc1cc(C(=O)NCCN(CC)CC)c2ccccc2n1`, the growth was 92.3% (inactive) and 128% (inactive). As for `CCNC(=O)Nc1ccc(-c2nc3c(c(N4CCOC[C@@H]4C)n2)CCN(C2COC2)C3)cc1`, the growth is 1.21% (active).

On to `CC(C)Cc1ccc(C(C)C(=O)NCc2ccc(Cn3c(=O)sn(CCCCl)c3=O)cc2)cc1` (stereo not given), for which the growth was 106% (inactive) and -11% (active). Consider `CC(/C=N/N1C(=O)c2ccccc2C1=O)c1ccccc1` (stereo not given), for which the growth was 119% (inactive). Same read-out and setting: under `COc1cc(NS(C)(=O)=O)ccc1Nc1c2ccccc2nc2c(C)cccc12` stands 32.7% (inactive) and 43% (inactive).

The same experiment, now with this note: 100 µM.
`CCc1ccccc1-n1c(N)c(C#N)c(-c2ccc(OC)c(OC)c2)c(C#N)c1=O`: the growth is 27.2% (inactive).
